Bioassay records from PubChem BioAssay.
Rab9 promoter act: activators of Rab9 promoter | Huh7 Rab9 promoter-luciferase reporter, luminescence, 24 h | Potency, µM (highest dose often 9.22 µM), for the others: at the highest dose activation, negative = inhibition, usual class: activators | 2.8% of 320,000 active; note: % of control where 0% means no effect; nearly all actives have a fitted effect of over 60% in size
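Promoter activation is measured as luciferase luminescence in Huh7 cells stably transfected with a Rab9 promoter–luciferase construct, following 24 h compound exposure at 37 °C and 10 min reagent incubation at ambient temperature.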
NPC1 prom act: activators of NPC1 promoter. Potency, µM (doses to about 9.22 µM), without a hit: at the highest dose activation, hits mostly activators. Huh7 NPC1 promoter luciferase reporter, 24 h. 2.4% of 320,000 active. AID 485313; note: % of control where 0% means no effect; nearly all actives have a fitted effect of over 60% in size
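Luciferase expression driven by the NPC1 promoter was measured in stably transfected Huh7 cells after a 24 h compound incubation, using a luciferase reagent and a luminescence read.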
ELG1 genotoxic: genotoxicity induction in ELG1-luciferase HEK293T cells. HEK293T ELG1-luciferase reporter, luminescence, 16 h. 1.3% of 330,000 active. AID 504466. Potency, µM (doses to about 46 µM), for the others: at the highest dose activity change, positive = activation, usual class: activators; note: % of control where 0% means no effect; nearly all actives have a fitted effect of over 60% in size
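Genotoxicity was scored as increased ELG1-luciferase reporter signal, measured by ONE-Glo luminescence (30 min, room temperature). Compound or vehicle exposure of the HEK293T reporter cells lasted 16 hr at 37°C.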
uPA generation: blocks generation of uPA at the cell surface. cell surface uPA generation assay, qHTS. Potency, µM (top dose mostly 38.3 µM), without a hit: at the highest dose activity change, negative = inhibition, hits mostly inhibitors. 0.31% of 330,000 active. AID 540303; active = well fitted inhibition curve with a large enough effect; inconclusive = small, poorly fitted or top-dose-only effect; inactive = no such curve, though single readings can be large or run the other way; tested in mouse RAW 264.7 cells; note: % is set by controls: 0 for no effect and ±100 for the full control effect; nearly all actives have a fitted effect of over 55% in size
FLuc counter: firefly luciferase modulation, counter-screen for miR-21 project. P08659. purified FLuc, Km substrates, luminescence inhibition. Potency, µM (highest dose often 57.5 µM), for the others: at the top dose activity change, negative = inhibition, actives largely listed as inhibitors. 6.9% of 360,000 active. AID 588342;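 note: plate controls were vehicle for no effect and reference inhibitor for full effect; nearly all actives have a fitted effect of over 55% in size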
Target sequence (P08659 whole entry, looked up): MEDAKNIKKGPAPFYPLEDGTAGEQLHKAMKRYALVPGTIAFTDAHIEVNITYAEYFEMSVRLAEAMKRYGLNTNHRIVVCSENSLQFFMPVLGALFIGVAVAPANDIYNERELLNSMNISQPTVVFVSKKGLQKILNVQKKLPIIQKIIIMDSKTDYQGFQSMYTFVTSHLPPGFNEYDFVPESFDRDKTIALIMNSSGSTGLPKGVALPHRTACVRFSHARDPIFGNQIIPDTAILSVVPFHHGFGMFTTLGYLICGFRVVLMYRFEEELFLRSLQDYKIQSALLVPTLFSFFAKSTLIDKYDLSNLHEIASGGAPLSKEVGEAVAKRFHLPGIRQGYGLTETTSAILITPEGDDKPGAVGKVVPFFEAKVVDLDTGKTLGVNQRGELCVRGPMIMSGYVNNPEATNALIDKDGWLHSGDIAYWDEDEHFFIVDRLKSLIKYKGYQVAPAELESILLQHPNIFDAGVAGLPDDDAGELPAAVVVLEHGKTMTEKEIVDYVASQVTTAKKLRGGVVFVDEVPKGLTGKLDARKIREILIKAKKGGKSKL
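Purified P. pyralis luciferase, 10 nM final, with Km-level 10 uM D-luciferin and 10 uM ATP in 50 mM Tris acetate pH 7.5, 10 mM Mg acetate, 0.01% Tween-20, 0.05% BSA; 6-point qHTS titration about 60 µM downward; luminescence read.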
SMN2 splice enh: SMN2 splice variant enhancement | AID 1458 | 2.8% of 210,000 active | HEK293 SMN2-luciferase splicing reporter, luminescence, 30-36 h | Potency, µM (top dose mostly 46.1 µM), inactives show at the top dose activity change, positive = activation, most hits filed as activators; note: % of control where 0% means no effect; nearly all actives have a fitted effect of over 55% in size
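HEK293 cells carry an SMN2 minigene-luciferase reporter in which exon 7 inclusion puts luciferase in frame. Cells were seeded at 2000 cells/well, attached for 10-12 hours, then exposed to compounds for 30-36 hours at 37C before ONE-Glo luminescence.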
An asterisk follows results filed as active; ? = inconclusive; / = no result shown; [ ] = remark or other dose. Compounds with a hit are over-represented: about 7.3% of the library has one in this group of screens. Unless noted, calls come from the whole dose curve; as a rule, active = well fitted curve in the direction sought with a large enough effect; inconclusive = small, poorly fitted or top-dose-only effect, or another doubt; inactive = no such curve, though single readings can be large; an effect the other way counts as inactive or inconclusive. Potency is the fitted concentration of half-maximal effect.

SMILES	Rab9 promoter act	NPC1 prom act	ELG1 genotoxic	uPA generation	FLuc counter	SMN2 splice enh
CCC12CCN(CCc3ccc([N+](=O)[O-])cc3)CC1Oc1c(O)cccc12 (stereo unspecified)	/	/	/	/	2%	/
Cc1cn2c(=O)cc(COC(=O)c3ccccc3F)nc2s1	/	/	/	/	2.7µM*	/
O=C(NNc1c(F)c(F)cc(F)c1F)c1cc2ccccc2oc1=O	3.2µM*	?	?	0%	?	22%
C=CC(=C)C	/	/	/	/	/	-12%
CC(C)(C)c1ccc(OCCON2C(=O)CCC2=O)c(Cl)c1	0%	-9%	?	0%	15µM*	-6%
COc1cc2c(cc1OC)[C@]13CC[N@+]4(C)CC5=CCO[C@H]6CC(=O)N2[C@@H]1C6[C@@H]5C[C@]34O (stereo partly specified)	/	/	/	/	/	-2%[9.22 µM]
O=C(Nc1cccc(Cl)c1)OC1CN2CCC1CC2 (stereo unspecified)	18%	19%	-14%	?	13µM*	/
CC(=O)c1ccc(OC(=O)N(C)c2ccccc2)cc1	?	?	?	6%	-18%	16µM*
CN(CCC(=O)O)C1=Nc2ccc(Cl)cc2C(c2ccccc2)=[N+]([O-])C1	/	/	/	/	/	4%[9.22 µM]
COc1ccc(C(=O)Nc2sc3c(c2C(=O)O)CC(C)(C)OC3)cc1	-8%	-1%	-7%	-14%	17µM*	-36%
Cc1cc(/C=C2\C(=O)NC(=O)N(c3ccc(F)cc3)C2=O)c(C)n1-c1cccc(C(=O)O)c1	-6%	0%	2%	-1%	?	/
CCc1ccc(N2C(=O)NC(=O)/C(=C\C=C\c3ccco3)C2=O)cc1	-7%	-5%	-12%	8.9µM*	-12%	/
Cn1c(NN=O)nc2ccccc21	-44%	-13%	?	0%	24µM*	/
CNC(=O)Oc1ccc(-c2cn3cc(Cl)ccc3n2)cc1	0.63µM*	0.89µM*	?	-8%	1.1µM*	5µM*
COc1cccc(N=Nc2c(O)[nH]c(=S)[nH]c2=O)c1	?	21%	?	?	13µM*	/
O=C(Nc1ccc(F)cc1)Oc1ccc[nH]c1=O	8%	17%	12%	16%	19µM*	/
Fc1cccc(/C=N/Nc2ncnc3nc[nH]c23)c1	3.5µM*	?	-2%	?	19µM*	10µM*
O=C(O)CBr	/	/	/	/	/	-7%
CC[C@@]1(O)CC(O)c2c(cc3c(c2O)C(=O)c2c(O)ccc(O)c2C3=O)C1C(=O)OC (stereo partly specified)	/	/	/	/	/	-10%
CC(C)(C)c1ccc(C(=O)Nc2ccc3nc(SCC(=O)N4CCCC4)sc3c2)cc1	/	/	/	/	7.6µM*	/
Cc1ccc2scc(N3CCN(C)CC3)c(=O)c2c1	/	/	/	/	12µM*	/
COc1cccc(NC(=O)CCc2nc(-c3ccc(C(C)(C)C)cc3)no2)c1	/	/	/	/	2.7µM*	-72%
CN(C)C(=O)Oc1cccc(NC(=O)c2ccccc2C(F)(F)F)c1	-2%	-1%	-1%	-12%	-2%	/
CN(C)c1nc(C=C(C#N)C#N)c(Cl)n1-c1ccc(F)cc1	0%	-11%	-20%	?	2%	-109%
COc1ccc(O)c(-c2nc(N)nc(N)n2)c1	-1%	4µM*	15%	?	?	/
O=C(NCc1ccccc1)c1cccn(Cc2ccccc2)c1=O	-6%	-1%	-6%	11%	0%	/
COc1ccc(-c2cc(=O)c3cc(OCC(=O)OC(C)C)ccc3o2)cc1	/	/	/	/	1.9µM*	14%
O=C1NC(=O)N(c2ccccc2)C(=O)/C1=C\C=C\c1ccccc1	-19%	-3%	-15%	-1%	?	/
COc1ccc(-c2nc(CSCC(=O)N3CCN(c4ccc(F)cc4)CC3)c(C)o2)cc1	/	/	/	/	-12%	-57%
COc1ccc(C(=O)C(C)(C)NO)cc1	1%	-2%	-4%	2%	0%	-7%
